Measured values: PubChem BioAssay (EPA / NIEHS)
The source made the active and inactive calls. How the source made its calls: active means hit-call score of the fitted dose curve at least 0.9, where 1 is the maximum; inactive means score below 0.9.

Assay: CCTE_Deisenroth_DEVTOX-GLR_legacy_CellCount: (Legacy) Viability Assessment in CCTE's DevTox GLR-Endo Assay, Deisenroth Lab (AID 2284331)
Conditions: actives raise or lower the signal
Outline: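 Seed RUES2-GLR 24 h; differentiate 48 h, dosing at 0 and 24 h; fix, stain nuclei; image 5 fields/well; count nuclei. Conc. 1 nM - 200 uM, single technical replicate, n=4 experiments; bidirectional fit vs 0.2% DMSO.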

| SMILES | AC50 | outcome |
| --- | --- | --- |
| CC/C(=C(/CC)c1ccc(O)cc1)c1ccc(O)cc1 | 1.54 µM (active) |  |
| CCCCOC(=O)c1ccc(O)cc1 | 38.2 µM (active) |  |
| OCCO |  | inactive |
